Activity calls are given as the source filed them.
What was measured:
[1] = small molecules captured by biotinylated probe aFSTL3 – biochemical, small-molecule microarray, fluorescence 635/667, stem cell growth factor project, primary screen (AID 1064); settings: higher = more signal;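 also: measures binding of the biotinylated anti-FSTL3 antibody to printed compounds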
[2] = binders from COS7 lysate, DM2A8 probe, primary screen, torsin A project, cell lysate, small-molecule microarray, fluorescence 635/667 (AID 1065); settings: higher = more signal, COS7 lysate expressing mutant human TOR1A
[3] = small molecules captured by biotinylated probe aFGF2 – biochemical, small-molecule microarray, fluorescence 635/667, stem cell growth factor project, primary screen (AID 1067); settings: higher = more signal;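 also: measures binding of biotinylated aFGF2 protein to printed compounds on slides; z-score merges feature fluorescence and signal-to-noise across triplicate slides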
[4] = small molecules captured by biotinylated probe aFGF10 – biochemical, small-molecule microarray, fluorescence 635/667, stem cell growth factor project, primary screen (AID 1071); settings: higher = more signal;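 also: score merges 667 nm spot intensity and signal to noise from triplicate slides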
[5] = target: Neurogenic locus notch homolog protein 2 (Homo sapiens) (UniProt Q04721); experiment: small molecules binding Notch2 protein – biochemical, small-molecule microarray, 635 nm fluorescence, stem cell growth factors, primary screen (AID 1073); settings: higher = more signal
[6] = target: Pro-neuregulin-1, membrane-bound isoform (Homo sapiens) (UniProt Q02297); experiment: small molecules binding neuregulin-1 protein – biochemical, small-molecule microarray, fluorescence 635/667, psychiatric disease protein project, primary screen (AID 1075); settings: NRG1 binding, 635 nm fluorescence, higher = more signal;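 also: score combines 667 nm spot fluorescence with signal to noise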
[7] = test system: Neuregulin-1 EGF-like domain; experiment: small molecules binding NRG1 EGF domain – biochemical, small-molecule microarray, 635 nm fluorescence, primary screen (AID 1081); settings: higher = more signal;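 also: binding of the protein to compounds printed on small-molecule microarray slides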
[8] = FRG1 expression reporter modulators in myotubes – cell-based, C2C12 myotubes, firefly/Renilla luciferase, luminescence, FRG1 inhibition for FSHD, primary screen (AID 1084); settings: FRG1 promoter luciferase, higher = more signal, called active from +8 up or from −8 down
[9] = small molecules captured by biotinylated probe aFST – biochemical, small-molecule microarray, fluorescence 635/667, stem cell growth factor project, primary screen (AID 1086); settings: higher = more signal;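 also: score merges 667 nm fluorescence with signal-to-noise of each printed compound spot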
[10] = binders of probe aHhip on microarray, primary screen, stem cell growth factor project, biochemical, small-molecule microarray, fluorescence 635/667 (AID 1087); settings: higher = more signal;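 also: score merges spot fluorescence at 667nm with spot signal to noise ratio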

Sequence of Neurogenic locus notch homolog protein 2 (Homo sapiens) (Q04721 whole entry, looked up, canonical isoform): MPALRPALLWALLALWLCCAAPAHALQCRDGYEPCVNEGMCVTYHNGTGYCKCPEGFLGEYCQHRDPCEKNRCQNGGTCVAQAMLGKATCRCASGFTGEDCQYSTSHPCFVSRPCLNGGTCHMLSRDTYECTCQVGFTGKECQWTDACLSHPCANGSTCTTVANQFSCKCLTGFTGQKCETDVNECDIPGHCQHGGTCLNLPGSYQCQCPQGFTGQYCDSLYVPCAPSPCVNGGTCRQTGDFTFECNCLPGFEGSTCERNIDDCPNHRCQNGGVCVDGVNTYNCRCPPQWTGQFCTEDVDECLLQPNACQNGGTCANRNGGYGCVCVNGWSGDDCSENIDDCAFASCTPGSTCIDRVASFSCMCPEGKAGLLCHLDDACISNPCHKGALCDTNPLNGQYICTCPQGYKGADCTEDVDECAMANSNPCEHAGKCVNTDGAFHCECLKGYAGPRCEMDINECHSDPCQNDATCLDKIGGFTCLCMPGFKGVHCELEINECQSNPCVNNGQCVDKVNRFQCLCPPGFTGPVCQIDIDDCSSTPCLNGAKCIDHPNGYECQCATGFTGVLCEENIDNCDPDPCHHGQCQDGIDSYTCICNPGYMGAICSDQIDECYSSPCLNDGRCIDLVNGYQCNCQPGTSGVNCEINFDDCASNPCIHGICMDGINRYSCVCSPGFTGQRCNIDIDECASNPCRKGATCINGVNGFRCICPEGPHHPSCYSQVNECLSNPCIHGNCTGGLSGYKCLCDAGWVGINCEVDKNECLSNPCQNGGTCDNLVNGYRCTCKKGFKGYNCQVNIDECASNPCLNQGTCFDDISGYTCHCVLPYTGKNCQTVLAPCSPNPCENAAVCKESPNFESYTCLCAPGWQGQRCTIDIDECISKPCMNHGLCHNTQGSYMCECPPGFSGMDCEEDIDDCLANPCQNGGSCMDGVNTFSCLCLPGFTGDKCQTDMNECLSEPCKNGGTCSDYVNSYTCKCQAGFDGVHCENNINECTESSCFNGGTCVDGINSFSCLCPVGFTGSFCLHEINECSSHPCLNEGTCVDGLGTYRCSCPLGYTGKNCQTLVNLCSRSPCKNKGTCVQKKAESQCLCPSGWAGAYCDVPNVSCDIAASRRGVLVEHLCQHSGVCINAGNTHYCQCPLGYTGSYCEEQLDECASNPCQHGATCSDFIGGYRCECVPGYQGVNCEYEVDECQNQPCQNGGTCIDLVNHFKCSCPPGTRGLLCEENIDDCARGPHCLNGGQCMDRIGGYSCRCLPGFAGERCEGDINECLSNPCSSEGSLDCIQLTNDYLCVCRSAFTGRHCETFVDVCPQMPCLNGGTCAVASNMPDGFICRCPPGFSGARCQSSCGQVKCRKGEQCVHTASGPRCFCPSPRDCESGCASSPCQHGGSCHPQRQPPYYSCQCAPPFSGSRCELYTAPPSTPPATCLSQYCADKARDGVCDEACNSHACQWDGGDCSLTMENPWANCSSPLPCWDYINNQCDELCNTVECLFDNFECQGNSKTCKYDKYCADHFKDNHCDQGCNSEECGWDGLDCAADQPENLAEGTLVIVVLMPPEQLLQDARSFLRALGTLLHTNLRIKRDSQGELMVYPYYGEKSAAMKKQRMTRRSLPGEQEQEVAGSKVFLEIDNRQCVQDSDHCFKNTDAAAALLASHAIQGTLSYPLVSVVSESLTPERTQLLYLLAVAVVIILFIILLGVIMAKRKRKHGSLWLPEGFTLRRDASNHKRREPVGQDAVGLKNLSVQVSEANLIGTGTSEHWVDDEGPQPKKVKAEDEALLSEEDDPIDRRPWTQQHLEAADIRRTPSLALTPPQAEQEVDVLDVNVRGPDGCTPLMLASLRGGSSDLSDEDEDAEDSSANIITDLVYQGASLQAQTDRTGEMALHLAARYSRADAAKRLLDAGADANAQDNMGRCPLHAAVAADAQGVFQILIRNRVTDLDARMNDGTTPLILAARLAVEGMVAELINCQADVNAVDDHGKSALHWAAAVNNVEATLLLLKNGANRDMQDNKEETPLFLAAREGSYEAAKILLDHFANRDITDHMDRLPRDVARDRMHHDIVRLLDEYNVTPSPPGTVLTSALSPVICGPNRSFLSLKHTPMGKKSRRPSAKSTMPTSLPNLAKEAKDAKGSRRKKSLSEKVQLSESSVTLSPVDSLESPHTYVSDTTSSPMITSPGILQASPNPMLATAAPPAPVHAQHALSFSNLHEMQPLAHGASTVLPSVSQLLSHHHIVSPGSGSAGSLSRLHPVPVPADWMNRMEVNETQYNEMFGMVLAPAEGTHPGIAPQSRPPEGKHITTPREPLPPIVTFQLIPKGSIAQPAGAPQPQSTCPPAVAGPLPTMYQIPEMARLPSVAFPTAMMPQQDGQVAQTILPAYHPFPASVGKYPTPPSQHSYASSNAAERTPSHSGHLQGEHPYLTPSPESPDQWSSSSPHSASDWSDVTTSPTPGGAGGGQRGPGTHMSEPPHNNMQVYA
Sequence of Pro-neuregulin-1, membrane-bound isoform (Homo sapiens) (Q02297 whole entry, looked up, the tested form may be a part, canonical isoform): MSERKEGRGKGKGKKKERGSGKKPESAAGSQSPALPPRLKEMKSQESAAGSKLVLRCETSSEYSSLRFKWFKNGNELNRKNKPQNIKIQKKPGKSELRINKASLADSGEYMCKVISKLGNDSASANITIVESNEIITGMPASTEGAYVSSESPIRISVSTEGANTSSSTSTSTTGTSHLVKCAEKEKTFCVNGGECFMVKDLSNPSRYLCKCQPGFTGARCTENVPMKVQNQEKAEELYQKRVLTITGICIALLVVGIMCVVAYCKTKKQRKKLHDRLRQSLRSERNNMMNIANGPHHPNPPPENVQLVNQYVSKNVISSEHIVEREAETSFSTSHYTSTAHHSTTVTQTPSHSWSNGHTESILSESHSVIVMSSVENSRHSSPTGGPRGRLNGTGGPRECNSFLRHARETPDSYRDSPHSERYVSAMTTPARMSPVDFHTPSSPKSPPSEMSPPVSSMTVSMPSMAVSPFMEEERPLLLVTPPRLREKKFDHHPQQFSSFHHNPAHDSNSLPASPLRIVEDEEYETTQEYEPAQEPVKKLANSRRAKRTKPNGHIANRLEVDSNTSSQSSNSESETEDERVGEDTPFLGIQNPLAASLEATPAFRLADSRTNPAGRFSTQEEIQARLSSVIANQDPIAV

Row | Compound | composite z-score [1] | composite z-score [2] | composite z-score [3] | composite z-score [4] | composite z-score [5] | composite z-score [6] | composite z-score [7] | z-score [8] | composite z-score [9] | composite z-score [10]
1 | COCC(=C=CC[C@H](O)c1cccc(OCCO)c1)C[C@H](O)COCc1ccccc1 | 0.0102 | 0.823 | -0.0602 | 0.427 | 0.276 | 1.51 | 1.31 | 0.574 (inactive) | 0.256 | -0.476
2 | COCCOC(=O)N1C(=O)[C@@]2(c3ccccc31)[C@H](c1ccccc1OCCO)N1[C@H](c3ccccc3)[C@H](c3ccccc3)OC(=O)[C@H]1[C@@H]2C(=O)N1CCCCCCC1 | 4.11 | 2.32 | 0.959 | 1.32 | 1.78 | 2.25 | 1.39 | -3.81 (inactive) | 3.36 | 2.53
3 | [N-]=[N+]=Nc1ccccc1C[C@]1(C(=O)NCc2ccccc2)COC(c2ccc(OCCCO)cc2)=N1 | 0.191 | 0.666 | 0.113 | 1.27 | 0.777 | 1.24 | 1.21 | -1.36 (inactive) | 0.892 | -0.207
4 | CCCC=C(CCC)[C@@H](NC(=O)CCc1ccccc1)c1ccc(C(F)(F)F)cc1 | 0.304 | 0.0979 | 0.0836 | 0.0199 | 1.53 | 1.51 | 0.969 | -0.129 (inactive) | 0.821 | 0.107
5 | O=c1cccc(-c2ccc(F)cc2)o1 | -0.227 | -0.0321 | -0.0455 | 0.255 | 0.607 | -0.219 | 1.08 | 0.855 (inactive) | 0.552 | 0.643
6 | CC(C)C[C@@H]1NC(=O)[C@@H]2C[C@H](C(=O)NCCCCCC[N+](C)(C)C)[C@H](c3cccc(OCCO)c3)N2C1=O | 0.222 | 0.0263 | -0.145 | -0.289 | 0.114 | 1.06 | 1.18 | 2.84 (inactive) | -0.304 | -0.126
7 | CS(=O)(=O)CCOC(=O)C1=CC(CCCO)=CC(C2CC2)N(Cc2cccc(OC(F)(F)F)c2)C=C1C(=O)OCCS(C)(=O)=O (stereo not given) | -0.527 | 0.314 | -0.0734 | 0.147 | -0.116 | 1.07 | 0.897 | 0.677 (inactive) | 0.0187 | -0.0994
8 | CC(C)=CCCC(C)=CC(O)C1C=CC2C(=O)N(c3ccccc3)C(=O)C2N1Nc1ccccc1F (stereo not given) | -0.0417 | -0.113 | -0.138 | 0.498 | 0.765 | 1.49 | 1.09 | 0.314 (inactive) | -0.174 | -0.329
9 | C=CC1c2cc(O)c(OC)cc2CCN1Cc1ccc([N+](=O)[O-])o1 (stereo not given) | 0.29 | 0.381 | -0.0156 | 0.673 | 1.12 | 1.64 | 1.09 | -0.0303 (inactive) | 0.457 | 0.245
10 | CN1C(=O)C2C=CC(C(O)c3cc(C(F)(F)F)cc(C(F)(F)F)c3)N(NC(=O)OC(C)(C)C)C2C1=O (stereo not given) | 0.153 | 0.324 | -0.0169 | 0.577 | 1.67 | 2.01 | 1.03 | 1.07 (inactive) | 1.52 | -0.0296
11 | O=C(N1CCOCC1)[C@@]1(CCS(=O)(=O)c2ccccc2)N=C(c2ccc(OCCCO)cc2)O[C@H]1c1ccccc1 | 0.448 | 1.06 | 0.0671 | 0.515 | 1.45 | 2.31 | 1.37 | 0.419 (inactive) | 1.37 | -0.191
12 | COCCCNC(=O)[C@@]1(Sc2ccc(C)cc2)CC(=O)N(C(C)C)[C@@H]1c1ccc(CO)cc1I | 0.438 | -0.107 | 0.0854 | 0.606 | -0.622 | 1.89 | 1.25 | -1.2 (inactive) | -0.307 | -0.0581
13 | C=C[C@@H](C)[C@@H](OC(=O)Nc1ccc(SC)cc1)c1ccc(OCCO)cc1 | 0.004 | 0.81 | 0.0918 | 0.447 | -0.202 | 1.41 | 1.26 | 10.5 (active) | 0.051 | 0.0373
14 | COc1ccc([Si](C)(C)[C@@H]2[C@@H](CCn3cc([C@H](O)c4ccccc4)nn3)O[C@]3(C(=O)N(Cc4cccc(N5C(=O)c6cccc7cccc5c67)c4)c4ccccc43)[C@H]2C)cc1 | 0.022 | -0.362 | -0.146 | -0.472 | -0.643 | 0.173 | 0.741 | -0.814 (inactive) | -0.0472 | -0.309
15 | COc1cc(NN2C(C(O)c3cc(OC)c(OC)c(OC)c3)C=CC3C(=O)N(c4ccccc4)C(=O)C32)cc(OC)c1OC (stereo not given) | 0.457 | 0.512 | 0.432 | 1.09 | 1.57 | 1.79 | 1.38 | 0.997 (inactive) | 0.669 | -0.0631
16 | COCC(=C=CC[C@@H](O)c1cccc(OCCO)c1)CCO | -0.117 | 0.0969 | -0.11 | 0.674 | 0.234 | 0.678 | 1.02 | 0.604 (inactive) | 0.101 | -0.0074
17 | COc1ccc(C(O)C2C=CC3C(=O)N(c4ccccc4)C(=O)C3N2Nc2ccc(C(C)C)cc2)c2ccccc12 (stereo not given) | -0.0766 | 0.309 | 0.0442 | 0.7 | 1.59 | 1.49 | 1.16 | -1.31 (inactive) | 1.83 | -0.148
18 | CN(C)CCCCNC(=O)[C@H]1C[C@H]2C(=O)N[C@@H](CCCC[N+](C)(C)C)C(=O)N2[C@H]1c1ccc(O)cc1 | -0.334 | 0.755 | -0.136 | -0.556 | -0.661 | -0.506 | 0.942 | 3.25 (inactive) | -0.31 | -0.132
19 | [N-]=[N+]=NCc1ccccc1[C@@H]1OC(c2ccc(OCCCO)cc2)=N[C@]1(Cc1ccccc1)C(=O)NCCN1CCOCC1 | 0.32 | 0.0026 | 0.159 | 1.1 | 1.4 | 1.25 | 1.23 | 0.106 (inactive) | 1.09 | -0.126
20 | C=C(/C(=C/C[C@H](OC(=O)c1ccncc1)c1cccc(OCCO)c1)c1cnc2ccccc2c1)C(C)C | 0.0581 | 0.857 | -0.0448 | 1.34 | 1.41 | 1.07 | 0.884 | -2.64 (inactive) | 0.157 | 0.0695
21 | O=C1C[C@@](C(=O)NCC(F)(F)F)(c2ccc([N+](=O)[O-])cc2)[C@@H](c2ccc(CO)cc2)N1CC12CC3CC(CC(C3)C1)C2 | 0.213 | 0.244 | 0.134 | 1.15 | 1.19 | 0.812 | 1.32 | -2.42 (inactive) | 0.724 | 0.914
22 | C=C(C)C1CCC(C(O)C2C=CC3C(=O)N(C)C(=O)C3N2Nc2cc(OC)c(OC)c(OC)c2)CC1 (stereo not given) | 0.735 | 0.287 | 0.115 | 0.334 | 1.57 | 1.97 | 1.29 | 1.12 (inactive) | 1.07 | -0.0296
23 | C=C(CCCC)/C(=C/C[C@H](OC(C)=O)c1ccc(OCCO)cc1)c1cc(C(=O)OC)ccc1OC | -0.321 | -0.137 | 0.0057 | 0.674 | -0.0254 | 1.04 | 1 | 8.65 (active) | -0.28 | -0.179
24 | CC(C)CNC(=O)[C@@H]1c2ccccc2C(=O)N(C2CCCCC2)[C@H]1c1ccc(CO)cc1 | 0.386 | -0.754 | -0.0962 | -0.305 | -0.354 | 1.69 | 1.28 | -1.8 (inactive) | 0.0088 | 0.0497
25 | CC(C)C(=C=CC[C@H](O)c1cccc(OCCO)c1)CCO | -0.068 | 1.33 | -0.0937 | -0.194 | -0.379 | -0.356 | -0.403 | 0.163 (inactive) | -0.045 | -0.287
26 | COc1ccc(CCNC(=O)[C@@]2(Cc3ccccc3I)c3ccccc3C(=O)N(Cc3ccccc3Cl)[C@H]2c2ccc(CO)cc2)cc1 | 0.696 | 0.348 | 0.189 | 0.0625 | 0.0077 | 1.8 | 1.22 | -3.44 (inactive) | 0.262 | 0.674
27 | CCOC(=O)C=Cc1ccccc1O | -0.13 | 0.0396 | -0.0156 | 0.205 | 0.578 | -0.0345 | 0.614 | 0.911 (inactive) | 0.245 | -0.0003
28 | C[C@@H]1ON(c2ccc(I)cc2)[C@H](c2ccc(OC(=O)OC(C)(C)C)cc2)[C@H]1C(=O)N1C(=O)OC[C@H]1Cc1ccccc1 | -0.478 | 0.0988 | -0.175 | 0.253 | 0.756 | 0.178 | 0.492 | 3.7 (inactive) | 0.238 | -0.0672

— PubChem BioAssay
